ssDAF-12 act: activates DAF-12 receptor from parasite S. stercoralis | 1% of 370,000 active | AID 652126 | activation, % at 6.8 µM | HEK293 ssDAF-12/GRIP1 lit1-tk-luc reporter, luminescence; % of 3 µM dafachronic acid response;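 active = activation above the mean over all tested compounds plus 3 SD, cut at about 0.9% in these data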;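 also: 0% = DMSO-only wells and 100% = 3 µM delta7-dafachronic acid wells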
DAX1 inh-1: inhibitors of DAX1 repression of SF-1 activated StAR promoter; AID 652010; HEK293T StAR-luciferase reporter, SF-1/DAX-1 repression relief; inhibition, % at 6.8 µM; 1.1% of 370,000 active;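 active = inhibition above the mean over all tested compounds plus 3 SD, cut at about 3.6% in these data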;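 also: 0% = DAX-1 cells with DMSO and 100% = cells lacking DAX-1 with DMSO; higher inhibition means more luminescence from relief of DAX-1 repression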
hcDAF12 agonist: H. contortus DAF-12 activation, primary screen; HEK293 hcDAF-12 lit1-tk-luc reporter, luminescence; 0% DMSO, 100% Δ7-dafachronic acid; activation, % at 6.8 µM; 1.4% of 370,000 active;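 active = activation above the mean of all tested compounds plus 3 SD, cut at about 5.5% in these data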;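 also: 100% = response to 3 µM Δ7-dafachronic acid high control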
FXN GAA850 act: frataxin GAA850 promoter activation; HEK293 lucGAA850 FXN promoter luciferase reporter, 24 h; percent of 10 µM SAHA response; activation, % at 6 µM; AID 540364; 0.56% of 360,000 active;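 active = activation above the average of all compounds screened plus 3 SD, cutoff fixed separately per campaign, cut at about 7.5% in these data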;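 also: 0% = DMSO wells and 100% = 10 µM SAHA wells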
hgDAF12 agonist: hgDAF-12 agonism, primary luciferase screen. HEK293 GAL4-hgDAF12 UAS-luciferase reporter, agonist luminescence; normalized to butyrate control. activation, % at 6.8 µM. 1.8% of 370,000 active;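 active = activation above a cutoff set at the mean of all screened compounds plus 3 SD, cut at about 10% in these data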;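 also: 0% = DMSO wells and 100% = sodium butyrate wells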
DAX1 inh-2: inhibits human nuclear receptor DAX1; P51843; HEK293 Gal4-DAX1 luciferase reporter, luminescence; inhibition, % at 6.75 µM; 0.99% of 340,000 active; AID 504766;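 active = inhibition above the mean over all tested compounds plus 3 SD, cut at about 4.2% in these data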;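 also: 0% = DAX1-transfected cells with DMSO and 100% = empty-vector control cells with DMSO; inhibition shows as a rise in luminescence from relieved DAX1 repression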
Target sequence (P51843 207-470 limits assumed): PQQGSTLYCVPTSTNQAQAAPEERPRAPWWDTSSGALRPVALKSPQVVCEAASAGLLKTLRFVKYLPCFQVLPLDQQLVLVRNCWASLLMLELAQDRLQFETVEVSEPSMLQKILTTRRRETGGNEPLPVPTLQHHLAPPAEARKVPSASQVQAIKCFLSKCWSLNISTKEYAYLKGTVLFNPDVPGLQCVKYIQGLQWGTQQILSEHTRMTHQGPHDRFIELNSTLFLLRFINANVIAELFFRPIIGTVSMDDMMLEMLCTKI
DAX1 inh confirm: NR0B1 (human) inhibition, confirmation; shares compounds with DAX1 inh-1; HEK293T StAR-promoter luciferase reporter, SF-1/DAX-1 repression; inhibition, % at 6.8 µM; 87% of 2,400 active;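 active = inhibition above the average of every tested compound plus 3 SD, cut at about 3.8% in these data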;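 also: 0% = DAX-1 cells with DMSO and 100% = no DAX-1 control cells with DMSO; active compounds raise luminescence by relieving repression of the StAR reporter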
SF1 mutant ctr: nonselective inhibitor or artifact in SF-1 mutant DAX1 counter-screen; inhibition, % at 6.8 µM; 78% of 2,400 active; AID 652136; HEK293 StAR-luciferase, SF-1 AF2 mutant, luminescence; shares compounds with DAX1 inh-1;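 active = inhibition above the mean of all tested compounds plus 3 SD, cut at about 3% in these data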;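 also: 0% = DAX-1 transfected cells with DMSO and 100% = cells without DAX-1 with DMSO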
LXR ag: activates human LXR-beta, counter-screen for hcDAF-12 agonists | shares compounds with hcDAF12 agonist | HEK293 Gal4-LXR tk-luc reporter, luminescence, 24 h; normalized: DMSO 0%, positive control 100% | activation, % at 6.8 µM | 3,400 tested, under 10 active | AID 743027;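 active = mean percent activation of the reporter above a cutoff set as the average over tested compounds plus their standard deviation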
hcDAF12 ag: confirmation of H. contortus DAF-12 agonists | activation, % at 6.8 µM | 61% of 3,400 active | AID 743032 | HEK293 hcDAF-12 lit1-tk-luc reporter, luminescence; % of Δ7-dafachronic acid response | shares compounds with hcDAF12 agonist;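 active = mean activation across triplicate tests above the threshold derived from the earlier primary screen, cut at about 5.5% in these data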;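 also: 0% = DMSO only wells and 100% = 3 µM Δ7-dafachronic acid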
hgDAF12 conf: hgDAF-12 agonism, confirmation assay | shares compounds with hgDAF12 agonist | HEK293 GAL4-hgDAF12 luciferase reporter, agonist mode; percent of butyrate response | activation, % at 6.8 µM | 80% of 3,300 active | AID 743050;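 active = mean activation over triplicate wells above the hit cutoff derived from the earlier primary screen, cut at about 11% in these data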;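 also: 0% = DMSO low control and 100% = 2 mM sodium butyrate high control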
LXRb DAF12 ctr: LXR-beta agonism as DAF-12 counter-screen. shares compounds with hgDAF12 agonist. HEK293 Gal4-LXR luciferase reporter, 24 h. activation, % at 6.8 µM. 3,300 tested, under 10 active;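 active = mean activation of the triplicate above a set limit carried over from the primary screen, none filed active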
The depositor's hits bear a star; / = no result shown. Only some compounds are listed: those with a hit (about 4.5% of all), similar ones and a draw of the others.

SMILES	ssDAF-12 act	DAX1 inh-1	hcDAF12 agonist	FXN GAA850 act	hgDAF12 agonist	DAX1 inh-2	DAX1 inh confirm	SF1 mutant ctr	hgDAF12 conf	LXRb DAF12 ctr	others
Cc1cccc(-n2ncc3c(NC4CCCCC4)ncnc32)c1	0	6.8*	7.8*	2	25*	1	13*	7.5*	12*	1	LXR ag=2;hcDAF12 ag=6.2*
CCOC(=O)c1c(C)[nH]c(N=Nc2cccc(OC)c2)c1C	0	4.9*	5.9*	5	16*	3	16*	8.0*	21*	1
COC(=O)[C@]12CCCCC=C1N(Cc1ccc(Cl)cc1Cl)C(=O)[C@H](CC(=O)N1CCCC1)C2	-1	-1	0	/	-1	/	/	/	/	/
CC(=O)c1ccc(NC(=O)c2ccc(C)c(Br)c2)cc1	0	4.9*	5.7*	6	16*	3	12*	9.4*	18*	1
Cc1nc2cc(NC(=O)Nc3ccccc3Cl)ccc2n1C	0	12*	7.1*	2	15*	-2	19*	8.4*	20*	1	LXR ag=2;hcDAF12 ag=7.8*
S=C1NC2(CCCCCC2)NN1c1ccccc1	0	1	0	/	-1	/	/	/	/	/
Nc1[nH]c(C(=O)c2ccccc2)c(-c2ccc(Cl)cc2Cl)c1C(=O)c1cccs1	-1	/	-1	/	0	/	/	/	/	/
C(=N\Nc1nc2ccccc2s1)/c1cccs1	3.3*	7.0*	20*	4	16*	3	18*	12*	24*	1	LXR ag=2;hcDAF12 ag=17*
O=C(Nc1ccc(Cl)cn1)Nc1ccc(Cl)cn1	-2	-1	0	1	1	0	/	/	/	/
O=C(Cc1cccc(NC(=O)C2CCN(C(=O)C3CC3)CC2)c1)Nc1cccc(C(=O)N2CCCCC2)c1	0	1	-1	1	-1	0	/	/	/	/
COc1ccc(Cl)c(-c2cc(C(=O)Nc3ccccc3)[nH]n2)c1	0	7.0*	6.5*	2	18*	/	6.7*	5.2*	19*	1
O=C(NC1CCCCC1)c1ccc(-c2ccccc2[N+](=O)[O-])o1	1.1*	9.3*	7.9*	7	15*	3	8.9*	5.5*	14*	1	LXR ag=1;hcDAF12 ag=7.3*
COc1ccc(-c2ccc3ccccc3n2)cc1	1	12*	9.6*	6	24*	-1	20*	8.7*	17*	1	LXR ag=2;hcDAF12 ag=11*
Cc1cccc(OC(C)CCN2CCC(C(O)(c3ccccc3)c3ccccc3)CC2)c1 (stereo not given)	-1	0	3	/	-3	/	/	/	/	/
COc1ccc(-c2nc(-c3ccc(Br)o3)no2)cc1	1.3*	7.3*	4	4	17*	3	14*	3.5*	16*	1
O=C1NN(c2ccccc2)C(=O)/C1=C\c1coc2ccc(O)cc2c1=O	0	0	3	1	10	1	/	/	/	/
Cc1nn(-c2ccccc2)c(Cl)c1/C=N/Nc1ccc(Cl)c(C(=O)O)c1	1.2*	7.5*	9.9*	7	24*	-5	16*	7.9*	27*	2	LXR ag=2;hcDAF12 ag=11*

Screening data as filed in PubChem.
